# aGlu spleen mod: inhibits or activates alpha-glucosidase in human spleen homogenate. human spleen homogenate, 4-MU-alpha-glucoside fluorescence. Potency, µM (doses to about 79.9 µM), for inactives: at the top dose activity change, negative = inhibition, hits mostly inhibitors. actives 0.006% (n = 240,000). AID 2112;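 note: potency is the fitted concentration of half-maximal effect; 0% = enzyme with vehicle and -100% = no enzyme basal signal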
#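 AC50 values come from Hill-equation fits of concentration-response data, normalized to no-enzyme and full-activity controls. Enzyme source: 1 ug human spleen homogenate; 1 mM fluorogenic 4-MU glucoside, pH 5.0 citrate buffer, 37 C, 40 min.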
# GLA spleen mod: inhibitors or activators of human alpha-galactosidase in spleen homogenate | P06280 | human spleen homogenate, 4MU-alpha-Gal fluorescence, 40 min | Potency, µM (top dose mostly 80 µM), inactives show at the highest dose activity change, negative = inhibition, actives largely listed as inhibitors | actives 0.008% (n = 240,000);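 note: potency is the fitted concentration of half-maximal effect; 0% = enzyme with vehicle and -100% = no enzyme basal signal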
# Target sequence (P06280 32-429 limits assumed): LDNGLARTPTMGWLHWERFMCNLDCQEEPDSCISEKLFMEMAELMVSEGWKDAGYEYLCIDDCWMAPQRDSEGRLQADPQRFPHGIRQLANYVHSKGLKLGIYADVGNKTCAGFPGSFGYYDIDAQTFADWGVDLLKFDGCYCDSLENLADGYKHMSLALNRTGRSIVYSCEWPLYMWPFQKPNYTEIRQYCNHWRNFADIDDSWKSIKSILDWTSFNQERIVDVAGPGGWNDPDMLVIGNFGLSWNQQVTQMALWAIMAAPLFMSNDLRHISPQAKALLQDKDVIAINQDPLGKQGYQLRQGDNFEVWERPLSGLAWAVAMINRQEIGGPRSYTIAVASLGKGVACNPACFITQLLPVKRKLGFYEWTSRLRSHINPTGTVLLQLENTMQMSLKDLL
#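 qHTS titration in buffer at pH 5.0. Alpha-galactosidase activity in spleen homogenate was measured via 4-methylumbelliferone release from 1 mM fluorogenic substrate after 40 min at 37C and a pH 10 stop. AC50 came from Hill fits of control-normalized data.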
# N370S GC mod: inhibits or activates N370S mutant glucocerebrosidase. P04062. N370S GC spleen homogenate, 4MU-glucoside fluorescence. Potency, µM (series often up to 59.4 µM), for inactives: at the highest dose activity change, negative = inhibition, hits mostly inhibitors. actives 0.092% (n = 330,000). AID 2101;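 note: potency is the fitted concentration of half-maximal effect; 0% = full enzyme activity and -100% = no enzyme basal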
# GAA glycogen: GAA glycogen-cleavage inhibition or activation. P10253. recombinant GAA, glycogen substrate, Amplex Red glucose oxidase fluorescence. Potency, µM (highest dose often 76.4 µM), for the others: at the top dose activity change, negative = inhibition, hits mostly inhibitors. AID 2100. actives 0.38% (n = 300,000);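 note: potency is the fitted concentration of half-maximal effect; 0% = full enzyme reaction and -100% = no-enzyme basal signal; the screen sought inhibitors and activators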
#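 Recombinant human alpha-glucosidase (4 nM final) hydrolysed bovine liver glycogen (30 ug) for 40 min at 37 C in pH 5.0 citrate/phosphate with 0.01% Tween-20. Released glucose detected by glucose oxidase/Amplex Red, Ex 573/Em 610 nm. Compounds up to 77 uM; AC50 from Hill fits.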
# GLA inh pH 4.5: alpha-galactosidase A (human) inhibition, pH 4.5; AID 1467; P06280; purified enzyme, 4-MU-alpha-Gal fluorescence, pH 4.5; activity change, negative = inhibition, % at 105 µM; 230,000 tested, under 10 active;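 note: 0% = full activity with enzyme and -100% = basal without enzyme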
# GAA inhib: alpha-glucosidase (human) inhibition; P10253; purified human GAA, 4-MU-alpha-glucoside fluorescence; Potency, µM (doses to about 76.9 µM), for inactives: at the top dose activity change, negative = inhibition, actives largely listed as inhibitors; actives 0.005% (n = 200,000); AID 1466;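 note: potency is the fitted concentration of half-maximal effect; plate controls were uninhibited enzyme wells for no effect and no-enzyme background for full effect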
#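 Compounds are titrated up to 77 uM against 4 nM human enzyme. Substrate 4-methylumbelliferyl-alpha-D-pyranoside (400 uM) reacts 20 min at room temperature in pH 5.0 buffer; liberated 4-methylumbelliferone is read at 440 nm.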
# * marks the source's active call; other numbers are inactive results; u = inconclusive; x = no result given; ! = not confirmed by another sample; [ ] = dose if it differs, or a comment. The list is not random: actives were taken first. Their share in the collection is about 0.43%. Calls come from the whole dose curve; as a rule, active = well fitted curve in the direction sought with a large enough effect; inconclusive = small, poorly fitted or top-dose-only effect, or another doubt; inactive = no such curve, though single readings can be large; an effect the other way counts as inactive or inconclusive.
SMILES,aGlu spleen mod,GLA spleen mod,N370S GC mod,GAA glycogen,GLA inh pH 4.5,GAA inhib
CCCCc1cc2c(cn1)=C(OC(=O)c1cccs1)C(C)(OC(=O)CC)C(=O)C=2 (configuration not stated),6.7%[17.4 µM],-5.2%[17.5 µM],1.5%[12.8 µM],x,2.3,x
CCc1ccc(NC2CC(=O)N(CCc3ccc(OC)c(OC)c3)C2=O)cc1 (configuration not stated),-13.8%,-16.7%,19.7%,-21.1%,-17.0,4.3%
COC(=O)CC1c2ccccc2C=C(/C=C/c2ccc3c(c2)OCO3)N1C(=O)OC (configuration not stated),10.9%[17.4 µM],11.0%[17.5 µM],-6.2%[12.8 µM],x,11.1,x
COCCCNC(=S)NNC(=S)Nc1ccccc1,-1.9%,1.7%,-13.6%,6.26µM*,-5.0,-2.2%
COC(=O)C(NC(C)=O)(Nc1sc2c(c1C(N)=O)CCCC2)C(F)(F)F (configuration not stated),-4.1%,4.8%,6.3%,20µM*,-3.9,1.2%
Cc1cc(C(F)(F)F)nn1CC(=O)NNC(=S)Nc1ccc(F)cc1,-0.4%,4.0%,x,39.8µM*,-0.6,0.1%
Cc1cc(C)c(OCC(=O)N(Cc2ccc(N(C)C)cc2)Cc2ccco2)c(C)c1,x,x,x,-10.7%[76.3 µM],x,x
CC1(C)CC(O)C(C)(C)N1O (configuration not stated),-10.4%,-16.1%,7.3%,15.7µM*,-11.9,-8.2%
CC(C)C(=O)c1ccc(O)c(O)c1,0.9%,-6.6%,-0.8%,7.08µM*,-6.9,x
CCc1ccccc1NC(=O)CSc1nnc(-c2nonc2NC(C)=O)n1C,x,x,x,18.8%[76.3 µM],x,x
FC(F)(F)c1ccc(-c2noc(-c3ccccc3)c2I)cc1,-2.5%,0.6%,9.2%,x,-5.7,x
NC(=O)Cc1c[nH]c2cccc(O)c12,4.0%,-1.8%,9.4%,10µM*,7.1,1.5%
CC(=O)Nc1ccc(Nc2nc(-c3ccccc3)nc3ccccc23)cc1,0.7%,-4.3%,6.31µM*,-11.1%,-8.6,-0.1%
Cc1ccc(C(=S)N2CCN(Cc3ccccc3)CC2)cc1,-2.3%,-4.0%,12.8%,-2.6%,-8.4,-2.7%
c1cncc(-c2nc3ccccn3c2Nc2ccc3c(c2)OCCO3)c1,-2.3%,-5.6%,-1.1%,17.7%,-17.5,-5.2%
CCOC(=O)CNc1c(-c2ccc(O)cc2)nc2ccccn12,4.1%,-10.0%,-10.3%,35.2µM*,-2.8,0.2%
CC(=O)Nc1ccc2c(c1)OCO2,10.4%,7.1%,-8.3%,-13.7%,0.0,-2.5%
COc1ccc(-n2c(=O)c3c4c(sc3n(Cc3ccc(F)cc3)c2=O)CN(C(C)=O)CC4)c(OC)c1,x,x,x,56.2µM*,x,x
Cc1ccc(CNc2oc(-c3cccs3)nc2C#N)cc1,6.8%,u,27.9%,22.4µM*,12.5,u
Cc1cc(C)cc(N(CC(=O)Nc2ccc(C)cc2Cl)S(=O)(=O)c2c(C)[nH]c(=O)[nH]c2=O)c1,x,x,0.251µM*,12.3%[76.3 µM],x,x
COc1ccc2[nH]c(C(=O)O)c(NS(=O)(=O)c3ccc(OC)c(OC)c3)c2c1,-5.7%,-2.6%,-2.8%,3.98µM*,-2.8,4.1%
Cc1ccc(C)c(NC(=O)Cn2c(=O)n(Cc3cccs3)c(=O)c3cccnc32)c1,x,x,x,-13.3%[76.3 µM],x,x
Cc1cc(C)cc(N(CC(=O)Nc2cccc(C)c2C)S(=O)(=O)c2c(C)[nH]c(=O)[nH]c2=O)c1,x,x,2.51µM*,11.8%[76.3 µM],x,x
O=[N+]([O-])c1cc2nc(O)c(O)nc2cc1[N+](=O)[O-],-9.9%,-3.0%,12.6µM*,x,-10.3,x
C/C(=C\C(=O)c1ccccc1)Nc1ccc2c(c1)OCO2,3.6%,-1.3%,-10.4%,15.8µM*,7.7,4.1%
SMILES,aGlu spleen mod,GLA spleen mod,N370S GC mod,GAA glycogen,GLA inh pH 4.5,GAA inhib
C=CC[n+]1c(-c2ccc(OC)c(OC)c2)csc1NNC(=O)Nc1ccccc1,4.5%,4.6%,-2.7%,31.6µM*,0.4,-4.1%
CCOc1ccc(S(=O)(=O)N(CC(=O)Nc2ccc3c(c2)OCO3)c2ccccc2)cc1,x,x,x,10.4%[76.3 µM],x,x
COc1cccc(NC(=S)N(CCCN2CCOCC2)Cc2cn(C)c3ccccc23)c1,-4.7%,-7.9%,2.82µM*,4.2%,-1.8,-3.5%
Cc1ccc(S(=O)(=O)Nc2cc(Cl)c(O)cc2C)cc1,6.6%,-2.2%,4.5%,22.4µM*,-3.6,-10.4%
COc1ccc(-c2nc3cnc(N4CCOCC4)nc3n(-c3ccc(OC)cc3)c2=O)cc1,2.6%,21.8%,12.9%,x,x,x
Oc1ccc2[nH]ccc2c1,-15.4%,19.9%,-1.5%,14.1µM*,-4.7,-2.1%
CCCCC(=O)NNC(=S)NC(=O)c1ccc(C)cc1,-11.5%,2.3%,-10.5%,-29.4%,7.7,u
C=CCc1ccc(O)c(-c2ccc(O)c(CC=C)c2)c1,-11.4%,-20.0%,-10.5%,35.5µM*,-3.0,x
CCOc1ccc(N(CC(=O)NCc2ccc(C)cc2)S(=O)(=O)c2c(C)[nH]c(=O)[nH]c2=O)cc1,x,x,u,-5.2%[76.3 µM],x,x
Cc1ccc(CNc2nc(-c3cccs3)nc3ccccc23)cc1,-6.7%,-17.6%,14.1µM*,-11.5%,-1.9,-10.0%
N[C@@H](Cn1c2c(c(=O)[nH]c1=O)CCC2)C(=O)O,-0.9%,2.2%,-10.1%,x,-1.6,x
Nc1ccccc1Nc1cccc(C(F)(F)F)c1,x,-2.2%,-1.3%,11.2µM*,0.6,-5.2%
O=C(Nc1c(-c2ccccc2)nc2ccc(Cl)cn12)c1cccs1,-4.0%,1.7%,-4.1%,4.6%,3.7,-4.9%
COc1ccccc1NC(=O)CSc1oc(-c2ccc(F)cc2)nc1S(=O)(=O)c1ccc(Br)cc1,x,x,x,-13.2%[76.3 µM],x,x
C=CCc1cc(/C=C/c2nc(O)c([N+](=O)[O-])c(=O)[nH]2)cc(OC)c1O,-26.1%,-2.2%,-13.4%,11.1µM*,-11.2,u
O=C1CC(c2ccc(O)c(O)c2)Oc2c1ccc(O)c2O (configuration not stated),-1.6%,-0.5%,-5.7%,11.2µM*,2.6,x
Oc1ccc(NC(=S)Nc2ccc(F)cc2)cc1,x,x,-17.7%,11.2µM*,x,x
CCCN1CCC(=O)N(C(CSc2ccc(C)cc2)CC(C)C)CC1 (configuration not stated),2.7%,-12.8%,-8.1%,x,x,x
Cc1ccc(N/C=C2/Sc3ccccc3NC2=O)cc1,-7.5%,3.3%,-3.1%,u,7.5,8.7%
O=C(Nc1ccc(N2CCOCC2)cc1)NC1CCCCC1,-3.3%,-9.6%,3.0%,u,0.0,1.5%

# High-throughput results (PubChem BioAssay)
